# HPGD block = HPGD (human) dehydrogenase inhibition; purified HPGD, NADH fluorescence kinetic, PGE2 substrate; 150,000 compounds, 4.3% hits; Potency, µM, without a hit: at the top dose activity change, negative = inhibition, hits mostly inhibitors; P15428; active = well fitted inhibition curve with a large enough effect, not every such curve was filed as active; inconclusive = small, poorly fitted or top-dose-only effect, or another doubt; inactive = no such curve, though single readings can be large or run the other way
# Target sequence (P15428 whole entry, looked up): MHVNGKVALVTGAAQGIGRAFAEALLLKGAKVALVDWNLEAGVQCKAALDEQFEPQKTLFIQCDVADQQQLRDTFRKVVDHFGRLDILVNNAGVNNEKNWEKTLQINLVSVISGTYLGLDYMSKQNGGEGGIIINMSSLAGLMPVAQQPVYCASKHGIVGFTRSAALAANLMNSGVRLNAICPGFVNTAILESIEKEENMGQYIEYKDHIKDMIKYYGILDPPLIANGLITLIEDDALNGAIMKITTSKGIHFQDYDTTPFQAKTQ
#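 NADH formation kinetics: reaction with 30 uM PGE2 and 1 mM NAD+ (final), 20 nM enzyme, Tris-HCl pH 8 with Tween 20, after 15 min compound preincubation at room temperature. Fluorescence change, last versus first of five reads.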
# Lamin A splicing = modulators of lamin A splicing; Potency, µM (highest dose often 46.1 µM), for inactives: at the top dose ratio change, negative = inhibition, usual class: inhibitors; 200,000 compounds, 0.01% hits; AID 1487; HeLa LMNA splicing GFP/RFP minigene ratio, 48 h; active = well fitted inhibition curve with a large enough effect in the signal ratio, with a control signal flat, not every such curve was filed as active; inconclusive = small, poorly fitted or top-dose-only effect, or effect the other way, or a change in a side signal; the % refers to the signal ratio
#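 Read-out is the ratio of GFP to DsRed2 object intensity, acquired by 488 nm laser-scanning cytometry on HeLa lamin A-EGFP minigene reporter cells. Compound incubation 48 hrs at 37 °C in Opti-MEM with 2% FBS; DMSO 0.5% final.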
# ALDH1A1 inh = inhibitors of human aldehyde dehydrogenase 1A1; P00352; Purified ALDH1A1, NADH fluorescence, propionaldehyde substrate; Potency, µM (doses to about 75.3 µM), inactives show at the top dose activity, negative = inhibition, usual class: inhibitors; 220,000 compounds, 7.3% hits; AID 1030; active = well fitted inhibition curve with a large enough effect, not every such curve was filed as active; inconclusive = small, poorly fitted or top-dose-only effect, or another doubt; inactive = no such curve, though single readings can be large or run the other way;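 note: plate controls were no enzyme wells and a reference inhibitor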
# Luc counter = Kinase-Glo luciferase inhibition (counter-screen). 200,000 compounds, 0.28% hits. Kinase-Glo luciferase, ATP luminescence, 8 min. Potency, µM (series often up to 38.3 µM), without a hit: at the highest dose activity change, negative = inhibition, actives largely listed as inhibitors; note: nearly all actives have a fitted effect of over 60% in size
#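 Kinase-Glo luciferase light output from ATP and luciferin was measured with 10 uM ATP, within the enzyme's linear range. Buffer: 50 mM imidazole pH 7.2, 50 mM KCl, 7 mM MgCl2, 0.01% Tween 20, 0.05% BSA; luminescence read after 8 min at ambient temperature.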
# IMPase Li inh = membrane-permeable IMPase blocker, potentiated with lithium; Potency, µM (series often up to 59.4 µM), inactives show at the top dose activity, negative = IMPase inhibition, usual class: inhibitors; AID 1457; 210,000 compounds, 0.35% hits; CHO-M1 cells, IP1 TR-FRET (IP-One), carbachol + lithium;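 note: IP1 builds up when IMPase is blocked and the TR-FRET signal falls; plate controls were basal vehicle for no effect and high inhibitor control for full effect; nearly all actives have a fitted effect of over 50% in size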
#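 Concentration–response in CHO-M1 cells, lithium-potentiated; 30 min at 37C. IP1 detected by competitive TR-FRET after 10 min lysis at RT. Hill-fitted AC50.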
# * hit, by the source's call; ? = inconclusive; · = not tested or not shown; [ ] = dose if it differs, or a comment. Only some compounds are listed: those with a hit (about 9% of all), similar ones and a draw of the others. Unless noted, calls come from the whole dose curve; as a rule, active = well fitted curve in the direction sought with a large enough effect; inconclusive = small, poorly fitted or top-dose-only effect, or another doubt; inactive = no such curve, though single readings can be large; an effect the other way counts as inactive or inconclusive. Unless noted, % is set by controls: 0 for no effect and ±100 for the full control effect; potency is the fitted concentration of half-maximal effect.
SMILES,HPGD block,Lamin A splicing,ALDH1A1 inh,Luc counter,IMPase Li inh
COc1ccccc1/C=C/C(=O)NCC(=O)N/N=C(\CCC(=O)O)c1ccccc1,·,·,?,4%,9%
C(=N/N1CCN(c2ccccc2)CC1)/c1ccncc1,·,9%[46 µM],1%,-2%,12%
CCCOc1ccc(N2C(=O)CC(N(CCc3ccc(OC)c(OC)c3)C(=S)Nc3ccccc3)C2=O)cc1 (stereo not given),-16%,?,25µM*,-1%,-9%
O=C(CSc1ncn[nH]1)Nc1nnc(-c2ccccc2)s1,-26%,?,28µM*,10%,-12%[38.3 µM]
Cc1ccccc1-c1cncnc1N1CCN(C)CC1,·,-2%,?,·,11%
O=C(O)/C=C/c1cn(-c2ccccc2)nc1-c1cccc([N+](=O)[O-])c1,·,·,2%,·,·
O=C(c1cccc(F)c1)N1CCN(c2ccc([N+](=O)[O-])c(N3CCOCC3)c2)CC1,-10%,2%,7.9µM*,0%,-5%
CCc1c(C)sc(NC(=O)c2cc(CC(C)C)on2)c1C#N,-18%,-6%,?,17%,-1%[38.3 µM]
O=C(CCCCCN1C(=O)c2ccccc2C1=O)NCCc1nc2ccccc2[nH]1,-6%,-3%,11µM*,-2%,13%[38.3 µM]
O=C(c1cc2ncc(CCCl)cn2n1)N1CCCCCC1,1µM*,10%,?,0%,-9%
COc1ccc(C2=C(Nc3ccc(C)cc3)c3ccccc3C2=O)cc1,-6%,-15%,7%,-2%,8%
COc1ccc(/C=C/C(=O)c2ccccc2)cc1COc1ccc(F)cc1,-15%,13%,1%,-2%,-19%[38.3 µM]
Cn1c(=O)c([N+](=O)[O-])c(NCC(O)c2ccccc2)c2ccccc21 (stereo not given),25µM*,-2%,?,-2%,-6%
CSc1nsc(/C=C/Nc2ccc(F)cc2F)c1C#N,·,?,8.9µM*,4%,-5%
COC(=O)N/N=C/C1=C[N+](=O)c2ccccc2[N+]1=O,-13%,?,-6%,-1%,7%
O=C(/C(=N/N=C/c1ccc(O)c(O)c1O)c1ccccc1)c1ccccc1,2µM*,?,6%,-5%,-8%
O=C(Oc1ccc(N(Cc2cccs2)C2=NS(=O)(=O)c3ccccc32)cc1)c1ccco1,-23%,-7%,28µM*,4%,16%
COC(=O)NC(/C=C/c1ccco1)[C@@]1(C(=O)OC)CCCC1=O (stereo not given in full),·,·,-9%[13.5 µM],·,·
COc1cnc(SCc2ccc(Cl)cc2Cl)nc1Cl,18µM*,?,7.1µM*,-7%,-7%[38.3 µM]
CCn1c(SCC(=O)N2CCCCC2)nc(O)cc1=O,0.28µM*,13%,1%,4%,-2%[38.3 µM]
O=C(O)c1ccc(CSc2nc3ccccc3o2)cc1,28µM*,7%,10%,-4%,-8%[38.3 µM]
Cc1ccc(/C([O-])=C(/C(=S)NCc2ccc3c(c2)OCO3)[n+]2ccc(N(C)C)cc2)c(C)c1,·,-10%[46 µM],?,-1%,0%
COc1ccc(-c2n[nH]c(C)c2-c2cnn(-c3ccccc3)c2)c(O)c1,-9%,-17%,7.9µM*,-4%,19%
Nc1cccn2c(-c3ccc(Cl)c(Cl)c3)cnc12,·,-2%[46 µM],25µM*,-5%,1%
COc1ccc(OC)c(NC(=O)N(C)CCc2c(C)nn(C)c2C)c1,·,8%[46 µM],·,·,·
CCN1/C(=C\c2ccc3cc(C)ccc3[n+]2CC)Sc2cc(C)c(C)cc21,·,-15%[46 µM],?,-11%,-20%
Cc1nc2cc(C(=O)OCC(=O)Nc3ccc(C#N)cc3)ccc2n1-c1ccccc1,?,6%,-2%,-4%,-2%
Cc1cc(-c2n[nH]c(=S)n2/N=C/c2ccc(Br)s2)n[nH]1,13µM*,10%,-15%,0%,-1%
O=C(Nc1ccc([N+](=O)[O-])cc1Br)c1cccnc1,-19%,11%,1%,0%,-6%
